Source: PubChem BioAssay (National Center for Advancing Translational Sciences (NCATS))
This is one part of a sample in which hits are shown more often than they occur.
FBPA Giardia inh = qHTS Assay for Inhibitors of Fructose-1,6-bisphosphate Aldolase from Giardia Lamblia; A8B2U2; purified Giardia FBPA; Potency, µM (series often up to 59.6 µM), without a hit: top-dose activity, negative = inhibition, actives largely listed as inhibitors; 290,000 compounds, 0.71% hits; also: potency is read from the fitted curve at half-maximal effect; % is scaled to controls: 0 for no effect and ±100 for the full control effect; nearly all actives have a fitted effect of over 55% in size
Target sequence (A8B2U2 whole entry, looked up): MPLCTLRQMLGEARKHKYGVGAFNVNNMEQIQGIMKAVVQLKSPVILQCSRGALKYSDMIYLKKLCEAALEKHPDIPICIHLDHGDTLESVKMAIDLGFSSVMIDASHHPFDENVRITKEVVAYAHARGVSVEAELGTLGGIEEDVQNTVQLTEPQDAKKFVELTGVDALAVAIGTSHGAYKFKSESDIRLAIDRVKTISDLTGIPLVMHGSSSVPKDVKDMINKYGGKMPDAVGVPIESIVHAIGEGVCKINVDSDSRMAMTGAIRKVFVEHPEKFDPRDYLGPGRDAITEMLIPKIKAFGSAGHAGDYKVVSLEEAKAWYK
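Giardia FBPA (40 nM reagent) was preincubated 10 min at RT with compound (up to 57.5 uM final), then substrate plus GAPDH/TPI/NAD/arsenate coupling system with diaphorase/resazurin was added; resorufin fluorescence (525/598 nm) was read after 20 min.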
Tb PYK inh = qHTS of Trypanosoma Brucei Inhibitors; pyruvate kinase (Trypanosoma brucei), Q57TT1; 410,000 compounds, 0.12% hits; TbPYK enzyme, Kinase-Glo Plus ATP luminescence, 45 min; Potency, µM (doses to about 76.8 µM), for inactives: at the top dose activity, negative = inhibition, most hits filed as inhibitors; also: potency is read from the fitted curve at half-maximal effect; % is scaled to controls: 0 for no effect and ±100 for the full control effect; nearly all actives have a fitted effect of over 50% in size
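In this concentration-response screen, enzyme-free wells defined baseline while DMSO plates tracked drift. Each reaction combined TbPYK, substrate, compound and 130 uM ADP for 45 min at room temperature. Kinase-Glo Plus luminescence gave the signal.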
LmPK inhibitor = qHTS Assay for Inhibitors of Leishmania Mexicana Pyruvate Kinase (LmPK). Q27686. purified LmPK, Kinase-Glo ATP luminescence, 1 h. Potency, µM (highest dose often 57.5 µM), without a hit: top-dose activity change, negative = inhibition, most hits filed as inhibitors. 290,000 compounds, 0.37% hits; also: potency is read from the fitted curve at half-maximal effect; % is scaled to controls: 0 for no effect and ±100 for the full control effect
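In 50 mM imidazole pH 7.2 with 7 mM MgCl2, LmPK (0.1 nM) turned over PEP (0.5 mM) and ADP (0.1 mM) for 1 h at room temperature. Luciferase read-out of ATP.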
Sm TGR inh = qHTS Assay for the Inhibitors of Schistosoma Mansoni Peroxiredoxins. 360,000 compounds, 3% hits. AID 485364, 2010. Potency, µM (doses to about 114 µM), for inactives: at the highest dose activity change, negative = inhibition, usual class: inhibitors. Schistosoma mansoni thioredoxin glutathione reductase (TGR), Q962Y6. purified TGR, DTNB reduction, TNB absorbance 405 nm; also: potency is read from the fitted curve at half-maximal effect; % is scaled to controls: 0 for no effect and ±100 for the full control effect; nearly all actives have a fitted effect of over 60% in size
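TGR 20 nM + NADPH 100 uM (dispensed conc.), cpd preinc 15 min RT; start with NADPH (500 uM addition) then DTNB (15 mM addition). Kinetic TNB absorbance, 405 nm filter. Four-parameter Hill fit across titration.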
Shiga inhibitor = A qHTS for Small Molecule Inhibitors of Shiga Toxin; 290,000 compounds, 9.2% hits; AID 2315, 2010; Vero cells, Shiga toxin protein synthesis inhibition reporter; inhibition, % at 38.7 µM; in the data active = inhibition mostly above about 28%, no sharp cut-off; inactive = mostly below about 43%; also: 0% is about no effect
Cycloheximide cs = Cycloheximide Counterscreen for Small Molecule Inhibitors of Shiga Toxin; cell reporter, cycloheximide protein synthesis inhibition counterscreen; max response, %; 300,000 compounds, 12% hits; AID 2314, 2010; in the data active = max response mostly above about 13%, no sharp cut-off; inactive = mostly below about 14%; also: read at 38.3 µM for the half of the compounds with a filed dose; 0% is about no effect
* = called active by the depositor; [ ] = another dose, or the depositor's remark. Unless noted, calls follow the shape of the dose curve; as a rule, active = well fitted curve in the direction sought with a large enough effect; inconclusive = small, poorly fitted or top-dose-only effect, or another doubt; inactive = no such curve, though single readings can be large; an effect the other way counts as inactive or inconclusive.

For COc1ccc2cc(C3CC(c4cccs4)=NN3S(C)(=O)=O)c(Cl)nc2c1 (configuration not stated) the results were FBPA Giardia inh -8%, Tb PYK inh 0%, LmPK inhibitor 1%, Sm TGR inh 3%, Shiga inhibitor 37 and Cycloheximide cs 24*.
For O=C/C=C/c1c(-c2ccccc2)cc2oc3ccccc3cc1-2 the results were FBPA Giardia inh -12%, Tb PYK inh -1%, LmPK inhibitor 3%, Sm TGR inh 20µM*, Shiga inhibitor 77 and Cycloheximide cs 27*.
Cc1c(CBr)[n+](=O)c2c(n1[O-])C(Br)CCC2Br (configuration not stated) was read as FBPA Giardia inh inconclusive, Tb PYK inh inconclusive, LmPK inhibitor 1%, Sm TGR inh 4µM*, Shiga inhibitor 17 and Cycloheximide cs 14*.
For O=C(O)c1cscc1-c1cccc2ccccc12 the results were Tb PYK inh -9%.
`CN=CC1=C(O)CC(C)(C)CC1=O` gave FBPA Giardia inh 10%, Tb PYK inh 2%, LmPK inhibitor -3%, Sm TGR inh 11%, Shiga inhibitor -21 and Cycloheximide cs 2.
`N#Cc1c(-c2ccco2)cc(-c2ccccc2)[nH]c1=O` gave FBPA Giardia inh inconclusive, Tb PYK inh 1%, LmPK inhibitor 12%, Sm TGR inh 8.9µM*, Shiga inhibitor -13 and Cycloheximide cs -2.
CC(C)Oc1cccc(C(=O)NC(=S)Nc2cccnc2)c1 was read as FBPA Giardia inh inconclusive, Tb PYK inh 3%, LmPK inhibitor 0%, Sm TGR inh inconclusive, Shiga inhibitor 40 and Cycloheximide cs 32*.
For O=C(N/N=C/c1ccc(F)c(F)c1)c1cc2c(s1)-c1ccccc1CC2 the results were FBPA Giardia inh 1%, Tb PYK inh -2%, LmPK inhibitor 2%, Sm TGR inh -1%, Shiga inhibitor -2 and Cycloheximide cs -4.
Screening O=C(COc1ccc2ccccc2c1)NC1CC1 returned FBPA Giardia inh 0%, Tb PYK inh 4%, LmPK inhibitor -1%, Sm TGR inh -2%, Shiga inhibitor 70* and Cycloheximide cs 43*.
Screening Cc1cccc(C(=O)N[C@H](C(=O)Nc2cc(S(=O)(=O)N3CCCCC3)ccc2C)C(C)C)c1 returned FBPA Giardia inh -5%, Tb PYK inh -3%, LmPK inhibitor 2%, Sm TGR inh -11%, Shiga inhibitor -6 and Cycloheximide cs 0.
COc1ccc(-c2ccc3c(c2)[C@@H]2C[C@H](N(C)C(=O)Nc4ccccc4)[C@H]([C@H](C)O)C(=O)N2CC3)cc1 was read as Tb PYK inh 4%.
For O=C(Cn1c(=O)oc2cc(S(=O)(=O)NCc3ccccc3)ccc21)NCc1ccc(F)cc1 the results were Tb PYK inh -9% and Sm TGR inh 1%.
For O=C(Nc1ccc(Cc2ccncc2)cc1)c1cccs1 the results were FBPA Giardia inh -12%, Tb PYK inh 2%, LmPK inhibitor -2%, Sm TGR inh 5%, Shiga inhibitor 69* and Cycloheximide cs 33*.
Cc1cccc(OCC(=O)N(Cc2ccccc2)c2c(N)n(Cc3ccccc3)c(=O)[nH]c2=O)c1 was read as Tb PYK inh 1% and Sm TGR inh 0%.
Screening CC(=O)CS(=O)(=O)c1ccc(Oc2ccc(S(=O)(=O)CC(C)=O)cc2)cc1 returned FBPA Giardia inh -1%, Tb PYK inh 4%, LmPK inhibitor 2%, Sm TGR inh -31%, Shiga inhibitor -2 and Cycloheximide cs -6.
CCc1nc2ccc(C(=O)N3CCCC(C(N)=O)C3)cn2c1N(C)Cc1ccc(OC)cc1 (configuration not stated) was read as Tb PYK inh 3%.
`COc1cccc(/C=N/Nc2ccc([N+](=O)[O-])cn2)c1O` gave FBPA Giardia inh 2%, Tb PYK inh 2%, LmPK inhibitor -14%, Sm TGR inh 7%, Shiga inhibitor 91* and Cycloheximide cs 40*.
O=C(NC(=S)Nc1nc(-c2ccccc2)cs1)c1cccnc1 was read as FBPA Giardia inh -28%, Tb PYK inh 9%, LmPK inhibitor 0%, Sm TGR inh -16%, Shiga inhibitor 1 and Cycloheximide cs 7.
Screening Cc1cc[n+](-c2[nH]c(=O)sc2/C=N/N=C(\[O-])c2ccccc2)cc1 returned FBPA Giardia inh inconclusive, Tb PYK inh -5%, LmPK inhibitor 2%, Sm TGR inh 2%, Shiga inhibitor 68* and Cycloheximide cs 49*.
For CCOc1ccc2[nH]c(=O)c(CN(Cc3ccco3)Cc3nnnn3Cc3ccccc3)cc2c1 the results were FBPA Giardia inh 9%, Tb PYK inh 3%, LmPK inhibitor -1%, Sm TGR inh 22µM*, Shiga inhibitor -12 and Cycloheximide cs 6.
`O=C(OCC1CC(c2ccccc2)=NO1)c1ccc(Br)cc1` (configuration not stated) gave FBPA Giardia inh 2%, Tb PYK inh 0%, LmPK inhibitor 5%, Sm TGR inh -4%, Shiga inhibitor 5 and Cycloheximide cs 0.
`Cc1cccc(-c2ncc(CN3CCN(C4CCCC4)C(CCO)C3)cn2)c1` (configuration not stated) gave FBPA Giardia inh -9%, Tb PYK inh 1%, LmPK inhibitor 3%, Sm TGR inh 4%, Shiga inhibitor -9 and Cycloheximide cs -1.
`Cn1cccc1/C=N/N1CCN(Cc2ccccc2Cl)CC1` gave FBPA Giardia inh -19%, Tb PYK inh -42%, LmPK inhibitor 1%, Sm TGR inh 50µM*, Shiga inhibitor 19 and Cycloheximide cs 8.
`O=C(COC(=O)c1ccc2c(c1)C(=O)N(Cc1ccco1)C2=O)NCC(F)(F)F` gave FBPA Giardia inh 5%, Tb PYK inh -1%, LmPK inhibitor 0%, Sm TGR inh -28%, Shiga inhibitor -8 and Cycloheximide cs -4.
`COc1ccc(-c2nc(CSCC(=O)N3CCc4ccccc4C3)c(C)o2)cc1OC` gave FBPA Giardia inh -14%, Tb PYK inh -8%, LmPK inhibitor -6%, Sm TGR inh 32µM*, Shiga inhibitor 2 and Cycloheximide cs -1.
For Cc1cccc(-n2cnc3cc([N+](=O)[O-])ccc32)c1 the results were FBPA Giardia inh -13%, Tb PYK inh -20%, LmPK inhibitor -5%, Sm TGR inh 1%, Shiga inhibitor 14 and Cycloheximide cs 12*.
For Cc1ccc(C(=O)NC2CCCCC2)cc1S(=O)(=O)N1CCCC1 the results were FBPA Giardia inh 6%, Tb PYK inh -7%, LmPK inhibitor 5%, Sm TGR inh 3%, Shiga inhibitor 40* and Cycloheximide cs 35*.
